This is one part of a sample in which hits are shown more often than they occur.
FBPA Giardia inh – inhibitors of Giardia lamblia fructose-1,6-bisphosphate aldolase. A8B2U2. purified Giardia FBPA. Potency, µM (titrated, usually from 59.6 µM), hits mostly inhibitors. hit rate 0.71% among 290,000. AID 2451; note: nearly all actives have a fitted effect of over 55% in size
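40 nM FBPA preincubated 10 min at RT with compound (up to 57.5 uM final), then substrate plus GAPDH/TPI/NAD/arsenate coupling and diaphorase/resazurin added. Fluorescence read after 20 min at RT, 525/598 nm.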
TbPYK inhibitor – inhibitors of Trypanosoma brucei pyruvate kinase. Q57TT1. TbPYK enzyme, Kinase-Glo Plus ATP luminescence, 45 min. Potency, µM (series often up to 76.8 µM), actives largely listed as inhibitors. hit rate 0.12% among 410,000; note: nearly all actives have a fitted effect of over 50% in size
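Quantitative HTS: titrated library compounds versus trypanosomal pyruvate kinase in TEA buffer (pH 7.2) containing KCl, MgCl2, BSA and Tween-20. Reactions were initiated with ADP, 130 uM final. Kinase-Glo Plus luminescence was read after 45 min at RT.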
Shiga toxin inh – inhibitors of Shiga toxin in Vero cells; inhibition, % at 38.7 µM; Vero cells, Shiga toxin protein synthesis inhibition reporter; hit rate 9.2% among 290,000; AID 2315; in the data active = inhibition mostly above about 28%, no sharp cut-off; inactive = mostly below about 43%
CHX counter – counter-screen hit for Shiga toxin inhibitors, cycloheximide. cell reporter, cycloheximide protein synthesis inhibition counterscreen. max response, %. hit rate 12% among 300,000; in the data active = max response mostly above about 13%, no sharp cut-off; inactive = mostly below about 14%; note: read at 38.3 µM for the half of the compounds with a filed dose
Sm TGR inh – S. mansoni TGR enzyme inhibition; Potency, µM (highest dose often 114 µM), most hits filed as inhibitors; purified TGR, DTNB reduction, TNB absorbance 405 nm; hit rate 3% among 360,000; AID 485364; Q962Y6; note: nearly all actives have a fitted effect of over 60% in size
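TGR 20 nM + NADPH 100 uM (dispensed conc.), cpd preinc 15 min RT; start with NADPH (500 uM addition) then DTNB (15 mM addition). Kinetic TNB absorbance, 405 nm filter. Four-parameter Hill fit across titration.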
LmPK inh – blocks Leishmania mexicana pyruvate kinase activity; purified LmPK, Kinase-Glo ATP luminescence, 1 h; hit rate 0.37% among 290,000; Q27686; AID 1721; Potency, µM (series often up to 57.5 µM), usual class: inhibitors
Target sequence (Q27686 whole entry, looked up): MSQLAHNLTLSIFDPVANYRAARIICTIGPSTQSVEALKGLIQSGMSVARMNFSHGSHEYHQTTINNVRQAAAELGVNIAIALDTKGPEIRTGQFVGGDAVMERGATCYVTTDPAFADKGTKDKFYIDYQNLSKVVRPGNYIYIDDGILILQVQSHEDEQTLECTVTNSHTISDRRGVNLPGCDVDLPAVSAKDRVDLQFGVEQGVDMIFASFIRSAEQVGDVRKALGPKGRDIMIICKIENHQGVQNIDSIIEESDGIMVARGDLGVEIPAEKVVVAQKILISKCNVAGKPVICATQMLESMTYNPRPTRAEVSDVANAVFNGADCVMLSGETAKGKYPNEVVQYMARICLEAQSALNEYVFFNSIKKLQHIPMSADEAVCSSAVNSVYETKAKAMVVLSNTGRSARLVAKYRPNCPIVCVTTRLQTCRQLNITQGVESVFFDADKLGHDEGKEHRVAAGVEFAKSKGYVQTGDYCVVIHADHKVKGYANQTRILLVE
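In 50 mM imidazole pH 7.2 with 7 mM MgCl2, LmPK (0.1 nM) turned over PEP (0.5 mM) and ADP (0.1 mM) for 1 h at room temperature. Luciferase read-out of ATP.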
A number is an active result; 0 = inactive; ? = inconclusive; - = no result shown; + = active, no number; [ ] = remark or other dose. Unless noted, calls come from the whole dose curve; as a rule, active = well fitted curve in the direction sought with a large enough effect; inconclusive = small, poorly fitted or top-dose-only effect, or another doubt; inactive = no such curve, though single readings can be large; an effect the other way counts as inactive or inconclusive.

SMILES	FBPA Giardia inh	TbPYK inhibitor	Shiga toxin inh	CHX counter	Sm TGR inh	LmPK inh
N/C(=N\OC(=O)Oc1ccccc1)c1ccc(Br)cc1	0	0	0	0	0	0
Cc1ccc(Oc2c(C(N)=O)cc([N+](=O)[O-])cc2[N+](=O)[O-])cc1	0	0	0	0	11µM	0
CC(C)OC(=O)c1ccc(NC(=O)c2cncc(Br)c2)cc1	0	0	0	20	0	0
COc1ccc(Br)c(-c2nc(CS(=O)(=O)c3ccc(F)cc3)no2)c1	0	0	37	20	0	0
O=C(CSc1ccc(-c2ccco2)nn1)NCc1ccc(Cl)cc1	0	0	0	0	16µM	0
Cc1n[nH]c(=S)n(NC(=O)/C=C/C(=O)Nn2c(=S)[nH]nc(C)c2=O)c1=O	0	0	0	0	-	0
Cc1cccc(Nc2ncnc3c2cnn3C)c1C	-	0	-	-	0	-
CCCCOC(=O)c1ccc(OC(=O)c2sc3ncn(Cc4ccccc4Cl)c(=O)c3c2C)cc1	-	0	-	-	0	-
COc1cccc(NC(=O)N2CCN(C(=O)C(Cc3ccc(OC)c(OC)c3)NC(C)=O)CC2)c1 (stereo not drawn)	0	0	0	0	0	0
C/C(=N/NC(=O)c1ccccn1)c1ccncc1	0	0	91.7	36.0	0	0
C/C(=N\NC(=O)c1cc(O)ccc1O)c1cccc(NC(=O)c2ccc(Cl)cc2)c1	-	0	78.3	46.8	39.8µM	0
COc1ccc(OCC(O)COc2ccc(OC)cc2)cc1	0	0	0	0	0	0
CCOC(=O)NC(=O)/C(C#N)=C/c1ccc(N(C)C)cc1	0	0	0	36	0	0
C=CCn1c(C)cc(C(=O)COc2ncnc3sccc23)c1C	0	0	0	39.8	0	0
O=C(Nc1ccc(C(=O)N2CCN(c3ccccc3F)CC2)cc1)C1=CSCCO1	-	0	31	26	0	0
COc1ccc(C(=O)NCc2ccc3c(c2)OCO3)cc1	0	0	0	0	0	0
COc1cc(CNC(C)(C)CO)ccc1OCC(=O)NC(C)(C)C	0	0	0	0	0	0
Cc1ccc(NC(=O)c2ccc3c(c2)OCO3)cc1S(=O)(=O)N1CCOCC1	-	0	-	-	0	-
CC(=O)Nc1ccc(S(=O)(=O)NCc2ccc(C)n2C)cc1	0	0	0	0	14µM	0
COc1ccc(NC(=O)c2cc3ccccc3o/c2=N\NS(=O)(=O)c2ccc(C)cc2)cc1	?	0	99.5	47.5	0	0
Cc1cc(NC(=O)c2nn3cccnc3c2Cl)no1	0	0	34.5	40.3	0	0
CSc1nc(-c2ccccc2)nn1C(=O)c1ccccc1	0	0	0	14.4	?	0
Cc1ccc(N)cc1N	-	0	-	-	0	-
CCOC(=O)c1cnc2c(Cl)cc(Cl)cc2c1Nc1ccccc1OC	-	0	-	-	0	-
COc1ccc2cc(C3OCCO3)c(Cl)nc2c1	0	0	128	60	0	0
SMILES	FBPA Giardia inh	TbPYK inhibitor	Shiga toxin inh	CHX counter	Sm TGR inh	LmPK inh
COCCCNC(=O)c1ccc2c(c1)OCO2	0	0	+	22.9	0	0
CN(C)C(=O)c1ccc(NC(=O)c2cncc(Br)c2)cc1	0	0	+	0	0	?
COc1cccc(NC(=O)c2cc3ccccc3oc2=O)c1	0	0	-	42.5	0	0
C[N+]1(C)C2CC[C@H]1CC(OC(=O)C(CO)c1ccccc1)C2 (stereo partly drawn)	-	0	-	-	0	-
c1ccc(Oc2cc(-c3ccccc3)nc(-c3ccccc3)n2)cc1	0	0	0	0	0	0
COc1cc(CC2COC(c3ccc(O)c(OC)c3)C2COC(C)=O)ccc1O (stereo not drawn)	0	0	0	0	39.8µM	0
CC(C)Cn1nc(NC(=O)c2cccs2)c2cc3ccccc3nc21	0	0	0	0	0	0
COc1ccc2oc(=O)c(C(=O)Nc3ccccc3-c3ccccc3)cc2c1	0	0	0	0	0	0
COc1cccc(-c2nc(CS(=O)(=O)CC(=O)N3CCN(c4ccccn4)CC3)c(C)o2)c1	0	0	0	0	50.1µM	0
CN(C)C1C(=O)C(C(N)=O)=C(O)C2(O)C(=O)C3=C(O)c4c(O)cccc4C(C)(O)C3C(O)C12 (stereo not drawn)	?	0	0	0	31.6µM	0
Cc1cccc(C(=O)NCC(=O)NNC(=O)c2ccccc2O)c1	-	0	-	-	0	-
CN(C)c1ccc(/C=C(\C#N)c2ccccc2)cc1	0	0	63	57	0	0
CN(C)S(=O)(=O)c1cccc(COC(=O)c2ccc(Cl)cc2O)c1	0	0	105.8	44.5	0	0
CN(C)c1ccc(/C=C(\C#N)C(=O)c2ccccc2)cc1	0	0	0	14	0	?
COc1ccc2oc(=N)c(C(=O)Nc3ccc(C)cc3)cc2c1	0	0	0	0	0	0
C/C(=N\NC(=O)c1cccc(Br)c1)c1ccccn1	?	0	87.4	26.6	0	0
COC(=O)C[C@@H]1C[C@@H]2c3cc(NC(=O)Cc4ccncc4)ccc3O[C@@H]2[C@@H](CO)O1	-	0	-	-	-	-
O=C1CC(N2CC=C(c3ccccc3)CC2)C(=O)N1c1ccc(F)cc1 (stereo not drawn)	?	0	0	0	8.9µM	0
CCOc1ccc(N(C(=O)c2ccccc2F)S(=O)(=O)c2ccc3c(c2)n(C)c(=O)n3C)cc1	-	0	-	-	0	-
O=C(NNC(=O)c1cc2cc(Br)ccc2oc1=O)c1ccc(O)cc1	0	0	0	0	-	0
COc1cc(OC)cc(C(=O)NC(=S)Nc2nc(-c3cc4ccccc4o3)cs2)c1	0	0	0	0	0	0
CCc1cc(=O)[nH]c(SCc2nc(-c3ccc(C(F)(F)F)cc3)no2)n1	-	0	-	-	0	-
CN1CCN(c2ccc(NC(=O)c3ccc4c(c3)OCO4)cc2)CC1	0	0	71.9	41.8	0	0
O=C(Nc1cccc(Cl)c1)c1cnn2cccnc12	0	0	+	38.4	0	0
CN(C)c1cccc(/C=C(\C#N)c2ccccc2)c1	0	0	77	42	0	0
SMILES	FBPA Giardia inh	TbPYK inhibitor	Shiga toxin inh	CHX counter	Sm TGR inh	LmPK inh
O=S(=O)(c1ccc(F)cc1)N1CCC(n2c(C(F)(F)F)nc3cccnc32)CC1	-	0	-	-	0	-
CCOC(=O)C1CCN(S(=O)(=O)c2cc(Br)cc3c2N(C(=O)CC)CC3)CC1	-	0	-	-	0	-
O=C(O)CCCN1C(=O)/C(=C/C=C/c2ccco2)SC1=S	0	0	0	0	1.8µM	0
CC(C)c1nc2cc(C(=O)N(C)Cc3ccc(F)cc3)ccc2o1	-	0	80	43	0	0
CCCC(=O)N(c1ccc2oc3c(c2c1)CCCC3)S(=O)(=O)c1cc(C)ccc1C	-	0	-	-	0	-
CCN(CC)S(=O)(=O)c1cc(C(=O)OCC(=O)Nc2ccc(-c3nc4ccc(C)cc4s3)cc2)ccc1F	0	0	92.4	63.1	0	0
COC(=O)c1ccccc1NC(=O)C1CCCN(C(=O)c2cnn(-c3ccc(F)cc3)c2-n2cccc2)C1 (stereo not drawn)	-	0	-	-	0	-

Screening results: PubChem BioAssay, National Center for Advancing Translational Sciences (NCATS)
